ATXN viability: reduces viability in counter-screen for ATXN expression inhibitors. S2 cells (HEK-293 line with an ATXN2-luciferase reporter) viability, CellTiter-Fluor protease fluorescence, 24 h. Potency, µM (titrated, usually from 56.7 µM), usual class: cytotoxic. actives 0.49% (n = 400,000). AID 651635; also: nearly all actives have a fitted effect of over 40% in size
DRD3 antagonist: D3 dopamine receptor (human) antagonism. P35462. D3R cells, DiscoveRx beta-arrestin luminescence, antagonist mode; stronger effect = lower value. max response, negative = inhibition, %. actives 2.5% (n = 360,000). AID 652054; in the data active = max response below about -50%; inconclusive = no clear call, values can overlap the other calls
Target sequence (P35462 whole entry, looked up): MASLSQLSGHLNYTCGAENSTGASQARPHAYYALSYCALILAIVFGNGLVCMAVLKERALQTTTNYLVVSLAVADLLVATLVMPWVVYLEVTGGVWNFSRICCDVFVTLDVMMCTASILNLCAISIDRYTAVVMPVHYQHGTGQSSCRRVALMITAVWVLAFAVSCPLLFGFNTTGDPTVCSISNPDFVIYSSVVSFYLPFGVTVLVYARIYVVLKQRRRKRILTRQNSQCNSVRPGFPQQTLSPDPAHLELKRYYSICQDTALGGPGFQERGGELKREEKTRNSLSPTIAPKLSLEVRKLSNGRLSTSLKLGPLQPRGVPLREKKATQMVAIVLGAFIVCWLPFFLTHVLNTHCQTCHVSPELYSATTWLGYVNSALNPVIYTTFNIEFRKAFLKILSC
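Cells plated overnight at 1500 cells/well, then exposed to library compounds with dopamine controls for 90 minutes at 37 degrees C. DiscoveRx reagent added for 30–60 minutes at room temperature; luminescence read, quantitative HTS format.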
HepG2 tox-1: kills HepG2 cells in TGF-b inhibitor counter-screen; HepG2 CAGA-GFP viability, ATP luminescence, 18 h; Potency, µM (top dose mostly 46.1 µM), actives largely listed as cytotoxic; actives 0.76% (n = 410,000); AID 588856
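HepG2 CAGA-GFP cells (1000/well, DMEM with 1% FBS) received compound, then TGF-beta at 500 pg/mL final, and were incubated 18 hours at 37 degrees C. Viability was read by CellTiter-Glo luminescence. Media-only wells were set as complete cell-killing and DMSO as no toxicity.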
TGFb SMAD3 inh: TGF-b pathway inhibition; HepG2 CAGA-GFP TGF-b/SMAD3 reporter, GFP fluorescence, 18 h; TGF-beta stimulated, 500 pg/mL final; Potency, µM (top dose mostly 46.1 µM), actives largely listed as inhibitors; actives 1.2% (n = 410,000); AID 588855; also: nearly all actives have a fitted effect of over 65% in size
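HEPG2 CAGA-GFP, 1000 cells/well; 2 h settle, 37 C; cpd via pin tool; TGF-b 500 pg/mL final; 18 h, 37 C; GFP imaging ex488/em500-530; %Activity normalised to -TGF-b and +DMSO controls; CRC fit, curve class.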
D3 ag: D3 dopamine receptor (human) agonism; P35462; D3R DiscoveRx beta-arrestin cells, luminescence, 90 min; max activation, %; actives 0.58% (n = 410,000); AID 652048; in the data active = max activation above about 30%
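Agonist-mode cell screen: cells plated at 1500/well and incubated overnight at 37 °C, then exposed to library compounds for 90 min at 37 °C. Detection reagent was added for 30–60 min at room temperature, and luminescence was read.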
ATXN2 expr inh: inhibitors of ATXN2 expression. AID 1745845. actives 0.72% (n = 360,000). HEK-293 ATXN2-luciferase reporter, luminescence, 24 h. Potency, µM (top dose mostly 57 µM), most hits filed as inhibitors; also: nearly all actives have a fitted effect of over 55% in size
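ATXN2-luciferase reporter cells (luciferase flanked by upstream and downstream ATXN2 gene portions) were treated 24 h at 37 °C with compounds at up to 57 uM. SteadyGlo luminescence gave expression; GF-AFC fluorescence gave viability.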
TGFb confirm: confirmation of TGF-b signaling inhibitors in HepG2 reporter cells | shares compounds with TGFb SMAD3 inh | HepG2 CAGA-GFP TGF-b reporter, GFP fluorescence, 18 h; cells stimulated with TGF-beta, 500 pg/mL | Potency, µM (series often up to 46.1 µM), most hits filed as inhibitors | actives 63% (n = 1,600); also: nearly all actives have a fitted effect of over 65% in size
HepG2 tox-2: HepG2 cytotoxicity, TGF-b inhibitor counterscreen | shares compounds with TGFb SMAD3 inh | actives 27% (n = 1,600) | AID 720535 | HepG2 CAGA-GFP viability, ATP luminescence, 18 h; cells stimulated with TGF-beta, 500 pg/mL | Potency, µM (titrated, usually from 46.1 µM), actives largely listed as inhibitors; also: nearly all actives have a fitted effect of over 70% in size
CCL64 TGFb inh: blocks TGF-b signaling in CCL64 reporter cells; CCL64 CAGA-GFP reporter, TGF-b stimulated, GFP fluorescence, 18 h; shares compounds with TGFb SMAD3 inh; Potency, µM (series often up to 46.1 µM), hits mostly inhibitors; actives 41% (n = 1,600); also: nearly all actives have a fitted effect of over 65% in size
COP TGFb inh: TGF-b inhibition validated with COP promoter; HepG2 COP-GFP TGF-b reporter, GFP fluorescence, 18 h; cells stimulated by added recombinant TGF-beta; actives 3% (n = 1,600); AID 720537; shares compounds with TGFb SMAD3 inh; Potency, µM (top dose mostly 46.1 µM), usual class: inhibitors; also: nearly all actives have a fitted effect of over 70% in size
Each line names hits and unclear results; the compound was inactive in the other large screens (follow-up assays come after a bar, where shown); ! = not confirmed by another sample. Hits are enriched below; roughly 4.8% of the tested compounds scored in any of these assays. Unless noted, calls follow the shape of the dose curve; as a rule, active = well fitted curve in the direction sought with a large enough effect; inconclusive = small, poorly fitted or top-dose-only effect, or another doubt; inactive = no such curve, though single readings can be large; an effect the other way counts as inactive or inconclusive.

Cn1nnnc1SCCCNCc1ccccc1OCc1ccc(Cl)cc1	TGFb SMAD3 inh inconclusive (no result: ATXN viability, DRD3 antagonist, ATXN2 expr inh)
C/C(=N\NC(=O)c1ccc2c(c1)OCO2)c1ccc(C(=O)O)s1	none
Cc1ccccc1OC(C)C(=O)N1CCC(Cc2ccccc2)CC1 (configuration not stated)	none
COC(=O)C1CCN(Cc2ccc3c(c2)CN(C(=O)C(C)N2CCOCC2)CCO3)CC1 (configuration not stated)	none (no result: DRD3 antagonist, HepG2 tox-1, TGFb SMAD3 inh, D3 ag, ATXN2 expr inh)
N#Cc1ccc(NC(=O)Nc2ccc(Oc3ccc(NC(=O)Nc4ccc(C#N)cc4)cc3)cc2)cc1	ATXN viability inconclusive, TGFb SMAD3 inh 5.6µM, ATXN2 expr inh inconclusive | TGFb confirm 4.6µM | HepG2 tox-2 inconclusive | CCL64 TGFb inh inactive | COP TGFb inh inactive
O=c1cc(-c2ccccc2)n2c(SCc3c(F)cccc3Cl)nnc2[nH]1	none (no result: ATXN viability, DRD3 antagonist, ATXN2 expr inh)
CCOc1ccc(CCN2C(=S)N([C@@H](Cc3ccc(O)cc3)CN3CCC[C@@H]3CN3C(=S)NC[C@@H]3Cc3ccccc3)C[C@@H]2Cc2ccc(O)cc2)cc1	ATXN viability inconclusive, TGFb SMAD3 inh 8.9µM | TGFb confirm 6.5µM | HepG2 tox-2 inconclusive | CCL64 TGFb inh 5.8µM | COP TGFb inh inactive
O=C(/C(=N\Nc1ccc([N+](=O)[O-])cc1)Sc1nnnn1-c1ccccc1)c1ccccc1	DRD3 antagonist -82.1, TGFb SMAD3 inh 7.94µM | TGFb confirm inconclusive | HepG2 tox-2 23.1µM | CCL64 TGFb inh 20.6µM | COP TGFb inh inactive
COc1cccc(O)c1CN1CCC2(CC1)c1ccccc1[C@@H](NC(=O)c1ccsc1)[C@@H]2OC	none (no result: DRD3 antagonist, HepG2 tox-1, TGFb SMAD3 inh, D3 ag, ATXN2 expr inh)
CCCS(=O)(=O)Nc1ccc(Nc2c3ccccc3nc3ccccc23)c(OC)c1	ATXN viability 12µM, TGFb SMAD3 inh 10µM, ATXN2 expr inh inconclusive | TGFb confirm inconclusive | HepG2 tox-2 15µM | CCL64 TGFb inh 13µM | COP TGFb inh inactive
O=C(CSc1nc2c([nH]c3ccccc32)c(=O)n1-c1cccc(Cl)c1)c1ccccc1	none (no result: DRD3 antagonist)
CCN1CCN(Cc2ccc(NC(=O)c3cc(NC(=O)c4cncc(-c5ccc(C#N)cc5)c4)cc(OC)c3)cc2C(F)(F)F)CC1	ATXN viability 16µM, HepG2 tox-1 2µM!, TGFb SMAD3 inh 5.6µM, ATXN2 expr inh 25µM! | TGFb confirm inconclusive | HepG2 tox-2 16µM | CCL64 TGFb inh 26µM | COP TGFb inh inconclusive
CCC(C)(C)c1ccc(CC(C)CN2C[C@@H](C)O[C@@H](C)C2)cc1 (some centres not stated)	ATXN2 expr inh inconclusive (no result: DRD3 antagonist, HepG2 tox-1, TGFb SMAD3 inh)
CN(C)S(=O)(=O)c1ccc(C(=O)NCCSc2c(-c3ccc(Br)cc3)[nH]c3ccccc23)cc1	ATXN viability inconclusive, TGFb SMAD3 inh inconclusive (no result: DRD3 antagonist)
CCc1ccc(CCC(=O)Nc2ncc(Cc3ccccc3Cl)s2)o1	TGFb SMAD3 inh 2µM | TGFb confirm inconclusive | HepG2 tox-2 inactive | CCL64 TGFb inh inactive | COP TGFb inh inactive
CC(=O)N1CCc2cc(Br)cc(S(=O)(=O)NCCc3ccc(Cl)cc3)c21	none (no result: DRD3 antagonist)
Nc1ccc2c(c1)C(=O)c1ccccc1-2	none
CN(c1nnc(NC(=O)Nc2ccccc2C(F)(F)F)s1)C1CCCCC1	ATXN viability inconclusive, TGFb SMAD3 inh inconclusive (no result: DRD3 antagonist)

Screens as filed in PubChem.
